For one sequence, binding signal results are on record in PMC7862700, “An all-to-all approach to the identification of sequence-specific readers for epigenetic DNA modifications on cytosine”.

Common to all, as to assay: DAPPL (digital affinity profiling via proximity ligation, sequencing); 10 mM Tris-HCl pH 7.5, 50 mM NaCl, 1 mM DTT, 4% glycerol, room temperature, 30 min; GST-TFs on glutathione beads, 16-mer random dsDNA library, 0.1% formaldehyde crosslink after washing; high values mean tight binding
The target of one assay is T1, FEV (Homo sapiens, UniProt Q99581 1-238).
T1 sequence: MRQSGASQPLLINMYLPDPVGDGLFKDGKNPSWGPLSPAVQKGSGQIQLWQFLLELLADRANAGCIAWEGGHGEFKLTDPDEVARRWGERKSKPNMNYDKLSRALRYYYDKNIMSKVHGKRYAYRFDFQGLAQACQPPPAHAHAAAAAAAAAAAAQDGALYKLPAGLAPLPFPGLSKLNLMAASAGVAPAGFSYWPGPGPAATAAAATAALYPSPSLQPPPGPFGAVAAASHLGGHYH
As to conditions: protein: recombinant; tags: N-terminal GST; dsDNA, one strand shown. In short, it runs like this: (§1)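 Sequencing on an Illumina NextSeq500 followed washing, crosslinking with 0.1% formaldehyde, proximity ligation (BsaI/T4 ligase, 1 h, 37 °C) and PCR amplification of pools that had been incubated for 30 min at room temperature with 200 nmole of a random double-stranded 16-mer DNA library in Tris/NaCl/DTT/glycerol buffer. Each pool held DNA-barcoded human transcription factors, expressed in yeast as GST fusions and captured on glutathione beads, plus a tag-only sample. Binding signal is a hexamer's read frequency for a factor divided by its frequency in the tag-only sample.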

A further assay addresses ETV5 (Homo sapiens, UniProt P41161 1-510). The following applies: protein: recombinant; tags: N-terminal GST; dsDNA, one strand shown. In outline: as §1
In another assay the target is HSF1 (Homo sapiens, UniProt Q00613 1-529). The following applies: protein: recombinant; tags: N-terminal GST; chain copies: 3; dsDNA, one strand shown. In short, it runs like this: as §1
The next assay addresses T2, SPIC (Homo sapiens, UniProt Q8N5J4 1-248).
T2 sequence: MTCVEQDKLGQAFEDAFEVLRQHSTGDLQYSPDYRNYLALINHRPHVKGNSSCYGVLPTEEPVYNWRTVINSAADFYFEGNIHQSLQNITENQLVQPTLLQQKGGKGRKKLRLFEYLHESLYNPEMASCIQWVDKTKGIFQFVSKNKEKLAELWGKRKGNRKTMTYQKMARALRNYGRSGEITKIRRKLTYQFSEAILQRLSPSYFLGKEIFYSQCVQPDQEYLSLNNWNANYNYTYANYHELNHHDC
The following applies: protein: recombinant; tags: N-terminal GST; dsDNA, one strand shown. In short, it runs like this: as §1

A further assay deals with ELF4 (Homo sapiens, UniProt Q99607 1-663). As to conditions: protein: recombinant; tags: N-terminal GST; dsDNA, one strand shown. In outline:
as §1

The next assay addresses T3, ELK4 (Homo sapiens, UniProt P28324-2 1-405).
T3 sequence: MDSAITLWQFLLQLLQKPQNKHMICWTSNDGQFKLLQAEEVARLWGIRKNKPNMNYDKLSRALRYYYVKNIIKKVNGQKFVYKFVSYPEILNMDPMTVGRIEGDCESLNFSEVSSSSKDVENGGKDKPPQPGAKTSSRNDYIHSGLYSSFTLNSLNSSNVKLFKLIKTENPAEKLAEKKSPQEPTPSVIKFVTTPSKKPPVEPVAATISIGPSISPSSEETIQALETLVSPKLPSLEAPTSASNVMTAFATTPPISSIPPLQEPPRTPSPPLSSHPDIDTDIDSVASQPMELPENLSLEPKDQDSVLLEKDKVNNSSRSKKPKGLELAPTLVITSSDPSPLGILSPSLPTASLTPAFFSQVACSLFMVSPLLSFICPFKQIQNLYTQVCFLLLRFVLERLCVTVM
As to conditions: protein: recombinant; tags: N-terminal GST; dsDNA, one strand shown. In outline:
as §1

The target of a further assay is T4, ETV2 (Homo sapiens, UniProt O00321 1-342).
T4 sequence: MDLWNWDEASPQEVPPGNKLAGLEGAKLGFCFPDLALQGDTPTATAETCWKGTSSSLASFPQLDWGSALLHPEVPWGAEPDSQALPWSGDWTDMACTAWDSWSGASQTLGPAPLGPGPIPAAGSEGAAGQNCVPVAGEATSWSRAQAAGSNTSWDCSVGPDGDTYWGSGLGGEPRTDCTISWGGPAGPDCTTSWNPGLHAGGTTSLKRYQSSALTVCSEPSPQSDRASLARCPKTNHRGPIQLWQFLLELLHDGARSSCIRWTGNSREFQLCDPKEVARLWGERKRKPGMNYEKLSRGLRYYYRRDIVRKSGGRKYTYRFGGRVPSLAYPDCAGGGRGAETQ
As to conditions: protein: recombinant; tags: N-terminal GST; dsDNA, one strand shown. In outline: as §1

The next assay has as its target T5, ELF3 (Homo sapiens, UniProt P78545 1-371).
T5 sequence: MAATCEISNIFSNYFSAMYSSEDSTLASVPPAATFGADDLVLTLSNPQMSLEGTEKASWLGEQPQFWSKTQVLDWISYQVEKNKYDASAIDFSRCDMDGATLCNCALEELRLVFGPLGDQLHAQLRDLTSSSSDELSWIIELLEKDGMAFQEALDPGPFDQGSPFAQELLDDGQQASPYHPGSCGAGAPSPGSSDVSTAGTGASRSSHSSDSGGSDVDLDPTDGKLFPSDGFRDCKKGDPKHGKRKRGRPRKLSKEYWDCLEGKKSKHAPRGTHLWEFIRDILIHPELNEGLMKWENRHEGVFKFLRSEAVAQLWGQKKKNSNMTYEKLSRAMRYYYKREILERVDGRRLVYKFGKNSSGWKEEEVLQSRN
The following applies: protein: recombinant; tags: N-terminal GST; dsDNA, one strand shown. In short, it runs like this:
as §1

The next assay addresses CRX (Homo sapiens, UniProt O43186 1-299). The following applies: protein: recombinant; tags: N-terminal GST; dsDNA, one strand shown. In short, it runs like this:
as §1

For the next assay, the target named is ETV1 (Homo sapiens, UniProt P50549 1-477). The following applies: protein: recombinant; tags: N-terminal GST; dsDNA, one strand shown. In short, it runs like this:
as §1

The target in the next assay is T6, ERF (Homo sapiens, UniProt P50548 1-548).
T6 sequence: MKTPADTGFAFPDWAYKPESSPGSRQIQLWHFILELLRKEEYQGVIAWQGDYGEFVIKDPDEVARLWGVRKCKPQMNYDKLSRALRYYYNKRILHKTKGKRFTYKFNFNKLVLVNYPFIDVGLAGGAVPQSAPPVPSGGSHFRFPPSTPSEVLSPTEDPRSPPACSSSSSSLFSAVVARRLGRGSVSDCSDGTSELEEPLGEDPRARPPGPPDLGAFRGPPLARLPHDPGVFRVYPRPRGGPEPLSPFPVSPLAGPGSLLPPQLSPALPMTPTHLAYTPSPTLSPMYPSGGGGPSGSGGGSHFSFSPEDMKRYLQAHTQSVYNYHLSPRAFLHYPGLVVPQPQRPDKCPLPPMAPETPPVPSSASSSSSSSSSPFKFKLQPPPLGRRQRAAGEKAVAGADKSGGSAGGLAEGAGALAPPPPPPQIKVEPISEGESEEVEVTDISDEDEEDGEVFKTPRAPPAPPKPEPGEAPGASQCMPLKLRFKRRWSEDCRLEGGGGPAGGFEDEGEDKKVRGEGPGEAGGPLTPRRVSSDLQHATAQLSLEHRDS
As to conditions: protein: recombinant; tags: N-terminal GST; dsDNA, one strand shown. In outline: as §1

Another assay has as its target T7, ETV3L (Homo sapiens, UniProt Q6ZN32 1-361).
T7 sequence: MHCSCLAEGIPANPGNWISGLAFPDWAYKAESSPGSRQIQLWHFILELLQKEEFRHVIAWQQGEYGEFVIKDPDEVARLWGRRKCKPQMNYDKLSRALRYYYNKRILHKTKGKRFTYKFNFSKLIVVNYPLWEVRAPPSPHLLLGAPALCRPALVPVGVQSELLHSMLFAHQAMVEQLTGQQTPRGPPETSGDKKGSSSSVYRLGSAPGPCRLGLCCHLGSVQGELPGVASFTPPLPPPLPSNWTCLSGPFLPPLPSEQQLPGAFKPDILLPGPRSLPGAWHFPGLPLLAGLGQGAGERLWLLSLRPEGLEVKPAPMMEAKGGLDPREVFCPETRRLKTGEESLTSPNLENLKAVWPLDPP
The following applies: protein: recombinant; tags: N-terminal GST; dsDNA, one strand shown. In short, it runs like this: as §1

For the next assay, the target named is T8, ETS2 (Homo sapiens, UniProt P15036 1-469).
T8 sequence: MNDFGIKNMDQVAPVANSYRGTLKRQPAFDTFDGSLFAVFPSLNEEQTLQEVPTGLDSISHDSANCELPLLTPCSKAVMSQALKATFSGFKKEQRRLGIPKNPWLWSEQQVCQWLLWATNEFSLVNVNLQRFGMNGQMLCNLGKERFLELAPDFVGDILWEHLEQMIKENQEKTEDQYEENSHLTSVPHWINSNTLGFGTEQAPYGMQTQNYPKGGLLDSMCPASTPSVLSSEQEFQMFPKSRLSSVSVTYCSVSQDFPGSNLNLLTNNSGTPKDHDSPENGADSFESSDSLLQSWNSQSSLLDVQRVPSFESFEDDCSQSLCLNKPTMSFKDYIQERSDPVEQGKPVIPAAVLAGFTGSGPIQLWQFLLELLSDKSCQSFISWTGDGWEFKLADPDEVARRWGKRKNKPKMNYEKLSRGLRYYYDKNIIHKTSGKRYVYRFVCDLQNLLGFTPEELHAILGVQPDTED
As to conditions: protein: recombinant; tags: N-terminal GST; dsDNA, one strand shown. In short, it runs like this:
as §1

Another assay deals with T9, SPDEF (Homo sapiens, UniProt O95238 1-335).
T9 sequence: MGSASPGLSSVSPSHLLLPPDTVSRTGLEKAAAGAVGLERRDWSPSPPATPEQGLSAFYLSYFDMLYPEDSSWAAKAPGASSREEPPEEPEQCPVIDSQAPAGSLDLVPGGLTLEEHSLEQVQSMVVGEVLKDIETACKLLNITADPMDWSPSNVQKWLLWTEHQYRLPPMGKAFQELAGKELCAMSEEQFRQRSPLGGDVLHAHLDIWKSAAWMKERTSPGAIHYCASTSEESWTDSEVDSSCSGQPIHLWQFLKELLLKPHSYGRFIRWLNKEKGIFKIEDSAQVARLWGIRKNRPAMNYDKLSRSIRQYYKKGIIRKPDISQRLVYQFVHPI
As to conditions: protein: recombinant; tags: N-terminal GST; dsDNA, one strand shown. In short, it runs like this: as §1

The next assay concerns the target T10, ETV7 (Homo sapiens, UniProt Q9Y603 1-341).
T10 sequence: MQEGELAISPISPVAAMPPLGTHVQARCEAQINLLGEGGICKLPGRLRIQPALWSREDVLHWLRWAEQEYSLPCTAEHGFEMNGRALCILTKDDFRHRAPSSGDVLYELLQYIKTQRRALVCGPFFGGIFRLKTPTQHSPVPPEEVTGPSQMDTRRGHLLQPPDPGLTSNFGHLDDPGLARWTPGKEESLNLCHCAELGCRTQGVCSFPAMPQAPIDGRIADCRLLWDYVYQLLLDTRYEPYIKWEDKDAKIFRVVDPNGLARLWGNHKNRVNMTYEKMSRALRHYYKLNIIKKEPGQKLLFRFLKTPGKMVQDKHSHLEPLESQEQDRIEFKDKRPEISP
As to conditions: protein: recombinant; tags: N-terminal GST; dsDNA, one strand shown. In outline: as §1

The target in a further assay is T11, ELF5 (Homo sapiens, UniProt Q9UKW6-2 1-255).
T11 sequence: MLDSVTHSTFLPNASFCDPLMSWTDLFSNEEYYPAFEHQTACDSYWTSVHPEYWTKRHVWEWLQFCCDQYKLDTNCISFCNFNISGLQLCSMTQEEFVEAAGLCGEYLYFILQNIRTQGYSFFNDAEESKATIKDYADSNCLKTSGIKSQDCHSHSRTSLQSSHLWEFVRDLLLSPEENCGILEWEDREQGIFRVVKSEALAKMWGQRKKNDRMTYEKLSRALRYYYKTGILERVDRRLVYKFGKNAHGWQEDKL
The following applies: protein: recombinant; tags: N-terminal GST; dsDNA, one strand shown. In outline:
as §1

Another assay concerns the target T12, ETV3 (Homo sapiens, UniProt P41162-2 1-143).
T12 sequence: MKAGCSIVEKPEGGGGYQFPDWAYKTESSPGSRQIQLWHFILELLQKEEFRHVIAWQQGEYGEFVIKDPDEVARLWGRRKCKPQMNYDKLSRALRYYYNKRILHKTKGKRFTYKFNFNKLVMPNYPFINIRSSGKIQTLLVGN
The following applies: protein: recombinant; tags: N-terminal GST; dsDNA, one strand shown. In outline:
as §1

Another assay deals with ETV6 (Homo sapiens, UniProt P41212 1-452). The following applies: protein: recombinant; tags: N-terminal GST; dsDNA, one strand shown. In short, it runs like this: as §1
Sequence of ETV6 (P41212 whole entry): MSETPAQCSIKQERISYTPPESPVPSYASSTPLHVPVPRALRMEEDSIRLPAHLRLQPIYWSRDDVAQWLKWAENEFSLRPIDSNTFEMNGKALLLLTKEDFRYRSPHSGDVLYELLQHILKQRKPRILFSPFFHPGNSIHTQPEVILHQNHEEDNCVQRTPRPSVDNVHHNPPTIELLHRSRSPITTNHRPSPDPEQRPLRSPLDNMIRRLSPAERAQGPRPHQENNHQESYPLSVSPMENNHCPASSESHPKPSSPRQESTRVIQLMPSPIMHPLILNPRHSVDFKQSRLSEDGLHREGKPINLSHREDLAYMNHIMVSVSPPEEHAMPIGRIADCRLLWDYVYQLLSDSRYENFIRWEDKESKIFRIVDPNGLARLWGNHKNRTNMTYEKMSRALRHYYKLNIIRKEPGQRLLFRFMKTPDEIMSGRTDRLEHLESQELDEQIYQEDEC

Sequence of HSF1 (Q00613 whole entry): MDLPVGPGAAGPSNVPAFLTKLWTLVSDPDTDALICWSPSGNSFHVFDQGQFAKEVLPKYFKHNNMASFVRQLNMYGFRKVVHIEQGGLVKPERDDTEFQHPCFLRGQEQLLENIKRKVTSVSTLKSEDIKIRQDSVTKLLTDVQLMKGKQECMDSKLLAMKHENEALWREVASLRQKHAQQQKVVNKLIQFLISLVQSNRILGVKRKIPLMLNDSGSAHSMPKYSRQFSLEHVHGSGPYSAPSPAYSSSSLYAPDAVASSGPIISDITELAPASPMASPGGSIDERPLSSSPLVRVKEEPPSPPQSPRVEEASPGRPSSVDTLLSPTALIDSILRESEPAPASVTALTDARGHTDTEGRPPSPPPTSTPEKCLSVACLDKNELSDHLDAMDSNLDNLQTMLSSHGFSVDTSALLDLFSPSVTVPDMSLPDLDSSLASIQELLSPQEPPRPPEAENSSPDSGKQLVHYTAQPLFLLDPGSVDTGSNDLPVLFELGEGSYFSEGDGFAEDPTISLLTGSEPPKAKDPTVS
Sequence of CRX (O43186 whole entry): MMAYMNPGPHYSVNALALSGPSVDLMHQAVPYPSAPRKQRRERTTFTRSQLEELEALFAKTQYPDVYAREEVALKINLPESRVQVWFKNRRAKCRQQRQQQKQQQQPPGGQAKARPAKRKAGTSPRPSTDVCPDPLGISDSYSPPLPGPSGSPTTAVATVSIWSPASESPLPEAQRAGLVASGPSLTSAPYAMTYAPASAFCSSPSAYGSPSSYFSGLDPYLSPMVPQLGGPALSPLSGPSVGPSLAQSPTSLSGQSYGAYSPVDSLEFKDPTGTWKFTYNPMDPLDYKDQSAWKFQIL
Sequence of ELF4 (Q99607 whole entry): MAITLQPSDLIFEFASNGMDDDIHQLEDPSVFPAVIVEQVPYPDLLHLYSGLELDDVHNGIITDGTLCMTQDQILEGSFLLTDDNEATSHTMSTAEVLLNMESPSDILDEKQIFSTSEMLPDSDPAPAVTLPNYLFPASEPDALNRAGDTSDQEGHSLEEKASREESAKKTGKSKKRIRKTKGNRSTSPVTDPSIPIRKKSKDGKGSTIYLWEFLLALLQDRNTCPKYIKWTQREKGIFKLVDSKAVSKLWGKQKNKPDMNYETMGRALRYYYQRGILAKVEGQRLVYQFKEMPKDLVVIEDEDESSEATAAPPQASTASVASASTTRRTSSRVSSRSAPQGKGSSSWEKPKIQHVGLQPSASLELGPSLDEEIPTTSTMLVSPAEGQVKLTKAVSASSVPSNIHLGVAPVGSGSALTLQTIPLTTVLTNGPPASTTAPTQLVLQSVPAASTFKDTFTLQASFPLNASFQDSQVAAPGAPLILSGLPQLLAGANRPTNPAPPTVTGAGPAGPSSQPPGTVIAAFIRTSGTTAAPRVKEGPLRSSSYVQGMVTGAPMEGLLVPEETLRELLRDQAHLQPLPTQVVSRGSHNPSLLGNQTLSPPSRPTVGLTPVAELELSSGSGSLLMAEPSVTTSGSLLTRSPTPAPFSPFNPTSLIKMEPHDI
Sequence of ETV5 (P41161 whole entry): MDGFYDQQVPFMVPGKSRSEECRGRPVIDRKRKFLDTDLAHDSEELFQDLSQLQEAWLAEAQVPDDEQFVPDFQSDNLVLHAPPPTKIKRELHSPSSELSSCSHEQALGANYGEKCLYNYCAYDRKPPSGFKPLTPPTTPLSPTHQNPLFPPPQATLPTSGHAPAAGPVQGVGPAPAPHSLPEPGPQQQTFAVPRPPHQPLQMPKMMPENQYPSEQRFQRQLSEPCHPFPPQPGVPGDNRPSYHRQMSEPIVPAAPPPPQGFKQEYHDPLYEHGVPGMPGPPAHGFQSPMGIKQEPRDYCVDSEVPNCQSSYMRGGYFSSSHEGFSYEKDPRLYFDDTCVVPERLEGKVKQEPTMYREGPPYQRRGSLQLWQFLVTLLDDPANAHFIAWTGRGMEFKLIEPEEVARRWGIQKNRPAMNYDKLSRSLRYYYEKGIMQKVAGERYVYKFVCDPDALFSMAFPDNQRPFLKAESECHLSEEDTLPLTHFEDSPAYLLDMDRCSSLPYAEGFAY
Sequence of ETV1 (P50549 whole entry): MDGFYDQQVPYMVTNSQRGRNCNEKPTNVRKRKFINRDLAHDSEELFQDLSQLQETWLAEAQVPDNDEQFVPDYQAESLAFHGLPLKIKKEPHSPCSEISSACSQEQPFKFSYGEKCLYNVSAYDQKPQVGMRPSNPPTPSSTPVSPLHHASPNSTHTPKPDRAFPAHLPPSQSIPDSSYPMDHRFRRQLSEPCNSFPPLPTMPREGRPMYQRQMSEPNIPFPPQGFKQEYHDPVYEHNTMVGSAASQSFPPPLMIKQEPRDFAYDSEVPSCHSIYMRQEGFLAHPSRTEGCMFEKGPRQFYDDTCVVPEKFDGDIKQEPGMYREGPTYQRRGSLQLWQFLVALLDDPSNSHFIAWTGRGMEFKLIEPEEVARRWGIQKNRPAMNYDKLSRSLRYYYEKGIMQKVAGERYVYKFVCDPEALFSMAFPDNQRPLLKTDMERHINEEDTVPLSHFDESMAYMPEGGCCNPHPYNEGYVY

With GATGAC, the binding signal with FEV is 1.47 fold enrichment (6-mer frequency, TF over GST control); with ETV5 it was 1.49 fold enrichment (6-mer frequency, TF over GST control); with HSF1, 1.27 fold enrichment (6-mer frequency, TF over GST control); with SPIC, 1.15 fold enrichment (6-mer frequency, TF over GST control); with ELF4 it was 1.56 fold enrichment (6-mer frequency, TF over GST control); with ELK4, 1.42 fold enrichment (6-mer frequency, TF over GST control). The binding signal in the assay with ETV2 is 1.35 fold enrichment (6-mer frequency, TF over GST control); with ELF3, 1.48 fold enrichment (6-mer frequency, TF over GST control); in the assay with CRX, 1.26 fold enrichment (6-mer frequency, TF over GST control); in the assay with ETV1 it was 1.55 fold enrichment (6-mer frequency, TF over GST control); with ERF, 1.45 fold enrichment (6-mer frequency, TF over GST control); with ETV3L, 1.53 fold enrichment (6-mer frequency, TF over GST control). Besides, the binding signal with ETS2 was 1.44 fold enrichment (6-mer frequency, TF over GST control); in the assay with SPDEF it was 1.55 fold enrichment (6-mer frequency, TF over GST control); in the assay with ETV7, 1.61 fold enrichment (6-mer frequency, TF over GST control); with ELF5, 1.53 fold enrichment (6-mer frequency, TF over GST control); with ETV3, 1.56 fold enrichment (6-mer frequency, TF over GST control); with ETV6, 1.43 fold enrichment (6-mer frequency, TF over GST control).
